Hits are enriched below; roughly 0.9% of the tested compounds scored in any of these assays.
A488 fluor = A488 region autofluorescence; max dye equivalency, M; compound autofluorescence, A488 spectral region, dye equivalency; Compound Type: qHTS ECL - MLSMR; 0.1% of 59,000 active
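Intrinsic compound fluorescence is measured in 100 mM Tris buffer at pH 8.0 following 15 min incubation at room temperature. Intensities at 480 nm excitation/540 nm emission are calibrated to an on-plate A488 concentration series, giving dye-equivalent concentrations.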
Rhodamine fluor = compound fluoresces in the rhodamine spectral region; Rhodamine-region fluorescence, 547/598 nm, Tris buffer; hits give high values; max dye-equivalent concentration, M; 0.05% of 59,000 active; AID 594; in the data active = max dye-equivalent concentration above about 11 nM; inconclusive = between about 1.1 nM and that limit
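Read-out is relative fluorescence at 547 nm excitation and 598 nm emission, expressed as dye-equivalent concentration using rhodamine standards on every plate. Each compound was profiled across a concentration series after 15 min in 100 mM Tris, pH 8.0.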
Resorufin fluor = compound fluoresces in the resorufin spectral region; Compound fluorescence, resorufin region 547/598 nm, buffer; hits give high values; max dye-equivalent concentration, M; 0.04% of 59,000 active; AID 588
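Read-out: intrinsic compound fluorescence at ex 547/em 598 nm after 15 min at RT in pH 8.0 Tris (100 mM). Values expressed as resorufin-equivalent concentration from per-plate standard series.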
A647 fluor = compound autofluorescence in A647 spectral region. 59,000 tested, under 10 active. max dye-equivalent concentration, M. Compound fluorescence, A647 channel (570/671 nm), Tris buffer
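Spectral profiling of library compounds in pH 8.0 Tris: 15 min room-temperature incubation, single ex/em pair (570/671 nm), response normalized to Alexa 647 equivalents.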
Fluorescein fluor = compound autofluorescence in fluorescein spectral region; 0.91% of 59,000 active; max fluorescein-equivalent concentration, M; Compound autofluorescence, 480/540 nm, fluorescein-equivalent; hits give high values; in the data active = max fluorescein-equivalent concentration above about 10 nM; inconclusive = between about 1.1 nM and that limit
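Compounds were pin-transferred into 100 mM Tris buffer, pH 8.0, and incubated 15 min at room temperature. Fluorescence was read at 480 nm excitation/540 nm emission. Signals were normalized to an on-plate six-point fluorescein standard curve as dye-equivalent concentration.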
TexasRed autofl = Texas Red region autofluorescence. Compound fluorescence, Texas Red channel, 547/618 nm; hits give high values. max dye-equivalent concentration, M. 0.06% of 59,000 active; in the data active = max dye-equivalent concentration above about 10 nM; inconclusive = between about 1.1 nM and that limit
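Compound titrations in 100 mM Tris pH 8.0 were incubated 15 min at room temperature and read at 547 nm excitation / 618 nm emission. Texas Red six-point standard curve on each plate converted fluorescence to dye-equivalent concentration.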
Large screens that a line does not name were inactive; ! = not active in a repeat. Unless noted, no rule for the calls is given here.

CCOC(=O)c1oc2cc(O)ccc2c(=O)c1-c1csc(C)n1	Fluorescein fluor inconclusive
Nc1ncnc2c1nc(Sc1ccc(Cl)cc1)n2[C@@H]1O[C@H]2COP(=O)(O)O[C@@H]2[C@H]1O	TexasRed autofl inconclusive
CC(=O)N1CC=C2C(C#N)=C(N)C(C#N)(C#N)C(C)C2C1 (configuration not stated)	Fluorescein fluor inconclusive
CC(=O)[C@@H]1[C@@H]2C(=O)N(c3ccc(F)c(Cl)c3)C(=O)[C@@H]2C2c3ccccc3C=CN21 (some centres not stated)	A488 fluor inconclusive, Rhodamine fluor inconclusive, Resorufin fluor inconclusive, Fluorescein fluor 3.3e-08M, TexasRed autofl inconclusive
O=C(c1ccccc1C(=O)N1CCN(c2ccccc2)CC1)N1CCN(c2ccccc2)CC1	Fluorescein fluor 1.5e-08M
NC(N)=N/N=C(/c1ccccc1)c1ccc(O)cc1O	Fluorescein fluor inconclusive
CCOC(=O)N1CC=C2C(C#N)=C(N)C(C#N)(C#N)[C@H](c3ccc(OCC)c(OCC)c3)[C@H]2C1	none
CCOC(=O)N1CCN(c2cc(NCCC(=O)O)c3c4c(onc24)-c2ccccc2C3=O)CC1	A488 fluor inconclusive, Rhodamine fluor inconclusive, Fluorescein fluor 7.99e-08M, TexasRed autofl inconclusive
COc1cc(/C=C/C(=O)CC(=O)/C=C/c2ccc(O)c(OC)c2)ccc1O	Fluorescein fluor inconclusive
CCN(CC)CCC[C@H](C)Nc1c2ccc(Cl)cc2nc2ccc(OC)cc12	A488 fluor inconclusive, Fluorescein fluor 9e-08M
COC(=O)[C@@H]1[C@@H]2C[C@H]3c4[nH]c5ccccc5c4CCN3C[C@@H]2CC[C@@H]1OS(=O)(=O)O	Fluorescein fluor inconclusive
CCCN1CC=C2C(C#N)=C(N)C(C#N)(C#N)C(c3cccc(OC)c3OC)C2C1 (configuration not stated)	A488 fluor inconclusive, Fluorescein fluor 5.3e-08M
COc1cccc(C2=CC(c3ccccc3)n3ncnc3N2)c1 (configuration not stated)	Fluorescein fluor inconclusive
COc1ccc2c(c1)c1c(C)c3cnccc3c(C)c1n2CCCN	none
CCCCC/C=C\C[C@H](O)/C=C\c1cccc(C[C@H](O)CCCCO)n1	Fluorescein fluor inconclusive
COC(=O)c1c(=O)n(O)c2ccc(OC)cc2[n+]1[O-]	A488 fluor inconclusive, Fluorescein fluor 3.6e-08M
COc1cccc(-c2cn3nc(C)c(C)nc3n2)c1	none
O=C1O[C@H](CN2CCOCC2)CN1/N=C\c1ccc([N+](=O)[O-])o1	Fluorescein fluor inconclusive
CCCCOc1ccc(-c2c(C#N)c(N)nc(SCC(N)=O)c2C#N)cc1	Rhodamine fluor inconclusive, Fluorescein fluor 1e-08M, TexasRed autofl inconclusive
O=C(c1ccco1)[C@@H]1[C@@H]2C(=O)N(c3ccc(F)cc3)C(=O)[C@@H]2C2c3ccccc3C=CN21 (some centres not stated)	Fluorescein fluor 1.3e-08M, TexasRed autofl inconclusive
Cn1cc[nH]c1=S	Fluorescein fluor 2.2e-08M
Cc1nc(NCc2ccco2)c2c3c(sc2n1)CCC3	none
CC(=O)N1C(=O)N(C(C)=O)C2C1N(C(C)=O)C(=O)N2C(C)=O (configuration not stated)	none
N#CC1=C(N)SC(N)=C(C#N)C1c1ccoc1	Fluorescein fluor 1.75e-08M
O=c1nccc(NCc2ccco2)[nH]1	Fluorescein fluor inconclusive, TexasRed autofl inconclusive
CCOC(=O)c1c(C)[nH]c(C)c1C(=O)Cn1nnc(-c2ccccc2C)n1	Fluorescein fluor 1e-08M
CCNC(=O)[C@@H]1O[C@@H](n2cnc3c(NCc4ccccc4)ncnc32)[C@@H](O)[C@H]1O	none
N.N.N.N.N.N.N.N.N.N.N.N.N.N.O.O.[Ru].[Ru].[Ru]	TexasRed autofl inconclusive
C/C(=N/O)c1ccc2cc(Br)c3ccccc3c2c1	Fluorescein fluor inconclusive
CCN1CC=C2C(C#N)=C(N)C(C#N)(C#N)C(CCc3ccccc3)C2C1 (configuration not stated)	A488 fluor inconclusive, Fluorescein fluor 1.3e-07M
CC(C)CCC[C@@H](C)[C@@H]1CC[C@@H]2[C@H]3CC[C@H]4C[C@@H](N)CC[C@@]4(C)[C@@H]3CC[C@]21C	none
CCNc1cccc2c1C(=O)N(C)C2=O	A488 fluor 1.28e-08M, Fluorescein fluor 2.69e-07M
C[C@H]1[C@H](C)CC[C@@]2(C(=O)O)CC[C@]3(C)C(=CC[C@@H]4[C@@]5(C)CC[C@H](O)C(C)(C)[C@@H]5CC[C@@]43C)[C@@H]12	none
O=[N+]([O-])c1ccc2ncccc2c1CCc1c([N+](=O)[O-])ccc2ncccc12	Fluorescein fluor 1.1e-08M
O=C1c2ccccc2-c2onc3ccc(NCc4ccco4)c1c23	A488 fluor 5.37e-08M, Rhodamine fluor 1.99e-08M, Resorufin fluor 1.71e-08M, Fluorescein fluor 1.21e-06M, TexasRed autofl 1.78e-08M
O=C(NC1CCCC1)c1cnn2c(C(F)(F)F)cc(-c3ccc4c(c3)OCO4)nc12	A488 fluor inconclusive, Fluorescein fluor 4.6e-08M
CCN1C(=O)/C(=C2/SC(C)=C(C)N2CC)SC1=S	A488 fluor inconclusive, Fluorescein fluor 7.1e-08M
COc1ccc(C2C=C(c3ccc(Br)s3)Nc3ncnn32)cc1OC (configuration not stated)	A488 fluor 7.32e-08M, Fluorescein fluor 1.26e-06M
CC(C)C[C@H](NC(=O)[C@@H](O)[C@@H](N)Cc1ccccc1)C(=O)O	Fluorescein fluor inconclusive
C=CCn1c(=O)/c(=C/c2ccc(Cl)cc2)s/c1=C(/C#N)c1nnc2n1CCCCC2	none
OCCN(CCO)c1nc(N2CCCCC2)c2nc(N(CCO)CCO)nc(N3CCCCC3)c2n1	A488 fluor 2.9e-08M, Fluorescein fluor 6.7e-07M
C=CCn1c(=O)/c(=C/c2cc(OC)c(OC)c(OC)c2)s/c1=C(/C#N)c1nc2ccccc2n1C	A488 fluor 1.5e-08M, Fluorescein fluor 2.8e-07M
Cc1c(C(=O)O)c(O)cc2c1C(=O)c1c(O)c([C@@H]3O[C@H](CO)[C@@H](O)[C@H](O)[C@@H]3O)c(O)c(O)c1C2=O	none
NCC[C@H]1CCC[C@H](CCN)N1	Fluorescein fluor inconclusive
CN(C)S(=O)(=O)c1ccc2c(c1)/C(=C/c1cc3c([nH]1)CCCC3)C(=O)N2	Fluorescein fluor 1.9e-08M
Cc1ccc(C2C(C#N)=C(N)SC(N)=C2C#N)c(C)c1	Fluorescein fluor 1.03e-08M
CC(=O)S[C@H]1CC2=CC(=O)CC[C@@]2(C)[C@H]2CC[C@@]3(C)[C@H](CC[C@]34CCC(=O)O4)[C@@H]12	A488 fluor inconclusive, Rhodamine fluor inconclusive, Resorufin fluor inconclusive, Fluorescein fluor 4.9e-08M, TexasRed autofl 1e-08M
N#CC1=C(N)SC(N)=C(C#N)C1c1ccnc2ccccc12	Fluorescein fluor inconclusive
CC1CCc2cccc3c2N1c1cc(C#N)c(C#N)cc1O3 (configuration not stated)	A488 fluor inconclusive, Fluorescein fluor 6.3e-08M, TexasRed autofl inconclusive
COc1ccc(OC)c(C2C3CN(C(C)C)CC=C3C(C#N)=C(N)C2(C#N)C#N)c1 (configuration not stated)	Fluorescein fluor 3.2e-08M
O=c1ccn([C@H]2O[C@H](CO)[C@@H](O)[C@@H]2O)c(=O)[nH]1	none
C1=C(c2ccc(-c3ccccc3)cc2)Nc2ncnn2C1c1ccco1 (configuration not stated)	A488 fluor inconclusive, Fluorescein fluor 1.42e-07M
CCOC(=O)N1CCN(c2c(NCCCN(CC)Cc3ccccc3)c(=O)c2=O)CC1	TexasRed autofl inconclusive

From PubChem
